Vaccinia mCherry – inhibitors of vaccinia virus infection (mCherry reporter signal). hit rate 0.63% among 310,000. AID 720579. Vaccinia virus mCherry reporter infection, fluorescence. Potency, µM (titrated, usually from 36.5 µM), inactives show at the highest dose activity change, negative = inhibition, most hits filed as inhibitors; calls by dose curve; tested in A549 cells; note: potency is the fitted concentration of half-maximal effect; nearly all actives have a fitted effect of over 35% in size
Marburg entry inh – Marburg virus entry inhibition | Marburg virus pseudotyped entry inhibition, cell reporter | Potency, µM (highest dose often 37.8 µM), for the others: top-dose activity change, negative = inhibition, actives largely listed as inhibitors | hit rate 1.8% among 300,000 | AID 540276; calls by dose curve; tested in HEK293 cells; note: potency is the fitted concentration of half-maximal effect
HCV inhibitor – blocks hepatitis C virus; Huh7.5.1 HCVcc-Cre infection, luciferase reporter, 44 h; Potency, µM (titrated, usually from 41.8 µM), for inactives: at the highest dose activity change, negative = inhibition, most hits filed as inhibitors; hit rate 3.4% among 340,000; AID 651820; active = well fitted inhibition curve with a large enough effect; inconclusive = small, poorly fitted or top-dose-only effect, or another doubt; inactive = no such curve, though single readings can be large or run the other way; note: potency is the fitted concentration of half-maximal effect
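Reporter virus HCVcc-Cre (~0.5 moi) infects cells exposed to compound; seeding density 1,000 cells/well with 4 h settling beforehand. Luminescence, 15 sec read, taken 44 h post-infection following a 15 min RT substrate incubation.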
VACV Venus inh – vaccinia inhibition (Venus reporter) | Vaccinia virus Venus reporter expression, fluorescence | Potency, µM (doses to about 36.5 µM), for inactives: at the top dose activity change, negative = inhibition, most hits filed as inhibitors | hit rate 0.46% among 330,000 | AID 720580; calls by dose curve; tested in A549 cells; note: potency is the fitted concentration of half-maximal effect; nearly all actives have a fitted effect of over 30% in size
HCMV inh – inhibitors of human cytomegalovirus; HFF cells, HCMV-luciferase reporter, 72 h; stronger effect = lower value; activity change, negative = inhibition, % at 57.5 µM; hit rate 4.5% among 410,000; AID 1259415; in the data active = activity change below about -60%; inconclusive = no clear call, values can overlap the other calls; inactive = above about -39%
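Two-dose cell screen: HFF monolayers treated with compounds and infected with luciferase-expressing HCMV at 1 PFU/cell, 72 h at 37C, then lysed for luciferase measurement.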
LASV entry inh – inhibitors of Lassa virus binding or cell entry; Lassa virus pseudotype entry inhibition, cell reporter; Potency, µM (titrated, usually from 37.9 µM), inactives show top-dose activity change, negative = inhibition, hits mostly inhibitors; hit rate 1.2% among 300,000; AID 540256; calls by dose curve; tested in HEK293 cells; note: potency is the fitted concentration of half-maximal effect; nearly all actives have a fitted effect of over 50% in size
* = called active by the depositor; i = inactive; ? = inconclusive; . = not tested or not shown; ! = not active in a repeat; [ ] = remark or other dose. Shown are actives, neighbours in structure and some others; about 7.8% of the full set was active somewhere. % is set by controls: 0 for no effect and ±100 for the full control effect.

SMILES	Vaccinia mCherry	Marburg entry inh	HCV inhibitor	VACV Venus inh	HCMV inh	LASV entry inh
CC(=O)N1c2ccc(S(=O)(=O)N3CCCC(C(=O)Nc4ccc(F)cc4)C3)cc2CC1C (centres undefined)	-23%	.	?	?	-68*	.
Cc1cn2c(=O)cc(COC(=O)c3cccc(NC(=O)COc4ccccc4C)c3)nc2s1	-13%	.	.	-11%	?	10%[46.1 µM]
Cc1cc(C)nc(NC(N)=NCCc2c[nH]c3ccccc23)n1	?	?	10µM*	?	-97*	-17%[46.1 µM]
NCCCN(Cc1ccc(Cl)cc1)c1ccc(Br)cn1	-5%	.	.	-15%	.	.
CCn1c(C(=O)N2CCCC(C(=O)N3CCN(c4cc(C)ccc4C)CC3)C2)cc2sccc21 (centres undefined)	-19%	0%[46.1 µM]	.	-9%	-24	.
Cc1sc2ncnc(NC3CCN(Cc4ccccc4)CC3)c2c1C	?	?	1µM*	?	-81*	?
CC(=O)NC1=NN(C(C)=O)C2(CCCCC2)S1	-11%	-4%	2.8µM*	-10%	53	3%
COc1ccc(-c2cc(C)nc3c(-c4ccccc4)cnn23)cc1	-13%	-27%[46.1 µM]	11µM*	-11%	37	?
CCN(CC)c1ccccc1/C=C/[n+]1ccc(CCCCI)c2ccccc21	i	.	.	i	.	.
CC(=O)Nc1cc(NC(C)=O)cc(-c2nc3ccccc3[nH]2)c1	?	11%[46.1 µM]	1%	-3%	-108*!	-1%
CCCCn1cc(S(=O)(=O)c2ccc(Cl)cc2)c(=O)c2cc(F)c(N3CCCCC3)cc21	i	.	.	-9%	-1	0%[46.1 µM]
CCCOc1ccc(Oc2nc(NCC(C)C)nc(N3CCOCC3)n2)nn1	-14%	-1%[46.1 µM]	.	-11%	142	7%[46.1 µM]
O=C(CCCn1c(=S)[nH]c2cc3c(cc2c1=O)OCO3)N1CCN(c2ccccc2)CC1	.	9%	?	.	-10	-11%
C[C@@H](c1ccccc1)N1C[C@H](COCc2ccccc2)Oc2cc(N3CC[C@@H](N(C)C)C3)ccc2S1(=O)=O	-18%	.	.	-27%	?	.
Cc1ccc(NC(=O)c2nc[nH]c2C(=O)NC2CCN(C(=O)OC(C)(C)C)CC2)cc1	-11%	.	3%	?	9	.
CC(NC(=O)C(Cc1ccccc1)N1C(=O)C2C3CCC(C3)C2C1=O)c1ccccc1 (centres undefined)	.	-1%	1%	.	-61*	?
O=C1COc2ccccc2N1Cc1c(F)cccc1Cl	.	.	-12%	.	-63*	.
COc1cccc([C@@H]2Oc3ccc(Br)cc3C[C@@H]2OC(=O)Nc2cc(OC)c(OC)c(OC)c2)c1	.	-5%[14.2 µM]	.	.	.	.
Cc1ccc(OCc2cc(C(=O)N(C)Cc3cnn(-c4ccccc4C)c3)no2)cn1	-19%	?	11µM*	-21%	-26	7.9µM*
CCOC(=O)Oc1c(OC)cc(C(=O)O[C@@H]2C[C@@H]3CN4CCc5c([nH]c6cc(OC)ccc56)[C@H]4C[C@@H]3[C@H](C(=O)OC)[C@H]2OC)cc1OC	?	.	5.6µM*	?	-68*	.
O=C(CCS(=O)(=O)c1cc(Br)cc2c1N(C(=O)C1CC1)CC2)NCc1ccccc1Cl	-8%	3%[46.1 µM]	.	-5%	-5	16%[46.1 µM]
Cc1ccc(S(=O)(=O)N(C)C[C@@H]2Oc3ccc(NS(=O)(=O)c4ccccc4)cc3CC(=O)N([C@@H](C)CO)C[C@H]2C)cc1	-11%	.	0.56µM*	-8%	-15	.
Cn1c(SCc2ccccc2)nnc1-c1cnccn1	.	?	12%	.	-61*	-2%
COc1ccc(NC(=O)c2sc3nc4c(cc3c2N)CCCCCC4)cc1Cl	-28%	3%[46.1 µM]	.	-20%	?	-28%[46.1 µM]
CC(C)NC(=O)N1CCC(c2nc3ccccc3s2)CC1	.	.	8%	.	41	.
SMILES	Vaccinia mCherry	Marburg entry inh	HCV inhibitor	VACV Venus inh	HCMV inh	LASV entry inh
COc1ccc2c(c1)C(CC(C)=O)N(c1ccc(-c3cnc(OC)nc3)cc1)C(c1ccsc1)=C2 (centres undefined)	15%	.	.	-10%	8	.
CC1=C(C(=O)N(C)C)CC(CC(=O)NC(c2ccccc2)c2ccccc2)C(=O)N1Cc1ccc(C(C)(C)C)cc1 (centres undefined)	-13%	.	.	?	31	.
CN(C)c1nc2cc(Cl)ccc2cc1CN(Cc1ccc2c(c1)OCO2)C(=O)c1ccoc1	-9%	.	.	-2%	.	.
COc1ccc(-c2csc3ncnc(N4CCN(c5ccccc5)CC4)c23)cc1	-20%	?	?	-17%	-30	?
NS(=O)(=O)c1ccc(N=Nc2c(O)ccc3ccccc23)cc1	i	-6%	-20%	-10%	-24	0%
CCCNC(=O)c1cc2c(c(-c3cccc(-c4cc5ccccc5o4)c3)n1)[C@H](CCO)N(C(=O)NC(C)C)C2	?	.	.	?	-88*	.
Cc1cc(C)c(C#N)c(SCS(=O)Cc2ccc(Cl)cc2)n1 (centres undefined)	-19%	-11%	11µM*	0%	?	1%
CC(C)(C)CC(C)(C)N=C1Nc2ccc([N+](=O)[O-])cc2N[C@]12C[C@H]1CCCC(=O)N3CC[C@@H](C2)[C@@H]13	i	.	.	-9%	.	.
O=C(CCc1ccccc1)Nc1ccc(NC(=O)c2ccco2)cc1	-6%	23%	13%	-10%	-24	?
Cc1cccc(N2C(S)=C(C#N)C(=O)NC2c2ccco2)c1 (centres undefined)	-15%	?	3%	-20%	-68*	9%[46.1 µM]
CCn1c(=O)c2cc(C(=O)NCCc3cc(OC)ccc3OC)sc2c2ccccc21	1%	-2%[46.1 µM]	.	-5%	-10	6%[46.1 µM]
O=C(O)C1=CC(=C(c2ccc(O)c(C(=O)O)c2)c2ccc(O)c(C(=O)O)c2)C=CC1=O	-28%	0.44µM*	8%	-20%	.	?
CCN(CC)c1ccc(/C=C/c2c(C)cnc3ccccc23)cc1	-6%	.	.	7%	.	.
COc1ccccc1N(C)S(=O)(=O)c1ccc(C(=O)Nc2nc(C)cs2)cc1	.	16µM*	?	.	-18	?
COc1ccc(-c2ccccc2-c2noc3ccccc23)cc1	.	.	.	.	-1	.
O=C(NCCSc1ccc(Cl)cc1)c1ccc(CN2CCOCC2)cc1	-15%	?	?	-19%	-36	-4%
CCn1c(NC(=O)c2cccc(Cn3cc(Cl)cn3)c2)nc2ccccc21	?	.	14µM*	-28%	-68*	.
COC(=O)[C@H]1[C@H](CO)[C@H]2Cn3c(cccc3=O)[C@H]2N1Cc1ccccc1Cl	.	.	.	.	18	.
COc1ccc(-c2noc(-c3ccc(NC4CCCCC4)c([N+](=O)[O-])c3)n2)cc1	2%	-9%[46.1 µM]	.	-2%	5	19%[46.1 µM]
O=C(Nc1ccc(N2CCN(c3ncccc3C(F)(F)F)CC2)nc1)c1cccs1	14µM*	13µM*	11µM*	20µM*	-86*	11µM*
COC(=O)c1ccc(CSc2nnc(-c3ccncc3)o2)cc1	i	14%[46.1 µM]	15%	-22%	-68*	?
CC[N+]1=C(C)C(C)(C)c2cc(C)ccc21	78%	.	13µM*	270%	-94*	.
Cn1nnnc1SCC(=O)Nc1nc2c(s1)CCCC2	-1%	?	-3%	-15%	107	-7%
Cc1ccc(-n2c3c(cc(C(=O)Nc4cccc(Cl)c4)c2=O)C(=O)CC(C)(C)C3)cc1	i	.	.	-6%	56	-28%[46.1 µM]
